Results from publication PMC4336329 (PLoS ONE, 2015).
Among all 310,000 compounds or so, about 14,000 (4.5%) showed an effect of 50% or more. Effects have a minus sign here. Many of the other results were omitted from the sample, so strong results are more common in it than they were.

Each molecule was assayed against human ether-à-go-go-related gene (hERG) potassium channel (human, UniProt Q12809) (assay: primary screen, population patch clamp on CHO cells stably expressing hERG; higher = less effect of the substance).
Sequence of human ether-à-go-go-related gene (hERG) potassium channel (Q12809 whole entry, looked up): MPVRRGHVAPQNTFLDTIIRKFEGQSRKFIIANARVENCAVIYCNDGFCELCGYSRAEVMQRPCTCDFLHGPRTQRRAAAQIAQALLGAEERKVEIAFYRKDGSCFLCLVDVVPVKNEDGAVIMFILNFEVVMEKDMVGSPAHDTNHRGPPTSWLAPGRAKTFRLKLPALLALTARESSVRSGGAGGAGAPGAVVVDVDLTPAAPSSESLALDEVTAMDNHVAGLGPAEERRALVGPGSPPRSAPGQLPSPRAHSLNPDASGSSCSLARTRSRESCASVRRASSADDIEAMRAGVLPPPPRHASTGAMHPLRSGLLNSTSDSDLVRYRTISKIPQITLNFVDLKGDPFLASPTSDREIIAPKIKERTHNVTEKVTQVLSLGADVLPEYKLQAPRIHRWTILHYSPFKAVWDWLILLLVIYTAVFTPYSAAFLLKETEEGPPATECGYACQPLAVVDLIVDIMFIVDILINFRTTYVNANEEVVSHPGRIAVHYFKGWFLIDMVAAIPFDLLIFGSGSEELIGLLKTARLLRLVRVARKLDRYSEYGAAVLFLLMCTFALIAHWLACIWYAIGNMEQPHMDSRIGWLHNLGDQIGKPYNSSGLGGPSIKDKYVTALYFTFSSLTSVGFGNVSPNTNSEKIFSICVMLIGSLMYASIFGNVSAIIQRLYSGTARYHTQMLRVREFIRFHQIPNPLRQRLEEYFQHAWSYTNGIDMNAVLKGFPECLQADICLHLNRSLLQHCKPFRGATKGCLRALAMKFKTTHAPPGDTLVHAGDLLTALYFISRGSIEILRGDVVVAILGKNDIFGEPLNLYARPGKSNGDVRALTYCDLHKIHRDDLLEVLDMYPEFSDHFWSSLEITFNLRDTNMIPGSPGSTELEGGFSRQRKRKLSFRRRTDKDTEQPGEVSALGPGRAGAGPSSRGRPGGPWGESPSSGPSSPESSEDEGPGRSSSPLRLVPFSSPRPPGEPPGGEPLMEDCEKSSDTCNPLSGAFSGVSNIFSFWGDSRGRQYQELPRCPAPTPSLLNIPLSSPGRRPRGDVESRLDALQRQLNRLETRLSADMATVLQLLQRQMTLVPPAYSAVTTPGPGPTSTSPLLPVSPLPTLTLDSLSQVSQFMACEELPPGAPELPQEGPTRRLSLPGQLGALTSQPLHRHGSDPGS
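Also: peak tail current of the secondary pulse compared with the same well before compound.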

Row | SMILES | hERG current change (%, negative = inhibition) at 10uM [%]
1 | O=c1[nH]n2c(=O)c3c([nH]c2c1N=Nc1cccc(Cl)c1)CCCC3 | 3.75
2 | CCc1c(C)sc(NC(=O)OC)c1C(=O)N1CCCCC1 | -4.94
3 | O=C(CCCNC(=O)/C(=C\c1ccc(F)cc1)NC(=O)c1ccccc1)OCc1ccccc1 | -77.1
4 | O=C(CCCCCBr)N1CCC(CC2CC(c3ccc(Cl)cc3)=NO2)(C(=O)NCC2CCCCC2)CC1 (stereo not drawn) | -74.6
5 | O=C(C1=C[C@H](c2ccc(C(F)(F)F)cc2)C[C@H](OCCCCO)O1)N1CCOCC1 | -23.7
6 | C=C(C)c1cccc(C(C)(C)NC(=O)NC2CCN(Cc3ccccc3)CC2)c1.Cl | -55.5
7 | COC(=O)CSc1nnc(-c2cccnc2)n1-c1cc(OC)cc(OC)c1 | -19.3
8 | CCOC(=O)c1[nH]c(C)c(C(=O)OCCOc2cccc(C)c2)c1C | 5.99
9 | O=C(C1CCCN(S(=O)(=O)c2ccccc2)C1)N1CCCCC1 (stereo not drawn) | 7.94
10 | O=C(NCc1ccccn1)C1(C(F)(F)F)C/C(=C\CCO)CCCO1 (stereo not drawn) | 6.37
11 | COC(=O)Nc1ccc(S(=O)(=O)N2CCC(Cc3ccccc3)CC2)cc1 | 1.4
12 | O=C(O)CCSc1nnnn1-c1ccccc1 | -1.42
13 | COc1ccc(-n2nc3c(c2NC(=O)COc2ccccc2)CS(=O)C3)cc1 (stereo not drawn) | -28.2
14 | CCCC(=O)N(Cc1cc(=O)[nH]c2ccccc12)c1ccc(C)cc1 | -3.22
15 | O=C(CCn1ccc2cc(S(=O)(=O)N3CCCC3)ccc21)NCCc1ccccc1 | -16.9
16 | COC(=O)[C@H](C)NC(=O)Nc1cc(OC)ccc1OC | -8.76
17 | COc1ccccc1CNCC(=O)Nc1ccc(N2CCOCC2)cc1.O=C(O)C(=O)O | 1.57
18 | CCC(C)NC(=O)CCn1ccc2cc(S(=O)(=O)N3CCCC3)ccc21 (stereo not drawn) | 12.3
19 | CCCCN=C1SC(C(=O)Nc2sc3c(c2C(=O)OC)CCC3)C(N)=C1C(=O)N1CCOCC1 (stereo not drawn) | -1.11

Row | SMILES | hERG current change (%, negative = inhibition) at 10uM [%]
20 | COC(=O)COc1ccc2c(=O)c(-c3ccccc3OC)coc2c1 | 10.2
21 | O=C(/C=C/c1cccc([N+](=O)[O-])c1)N1CCN(Cc2ccccc2)CC1 | -47.5
22 | CC1=C(C(=O)Nc2ccccc2)C(c2cccs2)NC(=O)N1 (stereo not drawn) | 15.6
23 | c1ccc(-n2cnc3cc(NCc4ccco4)ccc32)cc1 | -49.8
24 | COc1ccc(-c2nnc(SCc3nnc(-c4ccccc4)o3)n2-c2ccccc2)cc1 | -9.78
25 | CCOP(=O)(OCC)C(Nc1cccc([N+](=O)[O-])c1)c1ccccc1 (stereo not drawn) | -18.4
26 | O=C(CCC1CCCCC1)Nc1ccccc1O | 3.23
27 | O=C(Cc1ccccc1)N1CCC(C(=O)N2CCN(c3ccc(F)cc3)CC2)CC1 | -56.6
28 | O=C(c1ccc(OC2CCN(Cc3ccccn3)CC2)cc1)N1CCCCCC1 | -14.9
29 | Cc1ccnc(NS(=O)(=O)c2ccc(NC(=O)Cc3ccccc3)cc2)n1 | 5.26
30 | N#Cc1ccc(NC(=O)CN2CCCC2)cc1Cl | 0.986
31 | Cc1ccc(N/N=C/c2ccncc2)cc1.Cl | 4.03
32 | CCOC(=O)c1cnc2c(C(=O)OC)cccc2c1NCc1ccco1 | -70.2
33 | CCOC(=O)C(CCCOc1ccccc1C)C(=O)OCC | 6.43
34 | O=C1CSC(c2ccc([N+](=O)[O-])cc2)N1Cc1ccccc1 (stereo not drawn) | -48.8
35 | CCOc1ccc(C2Nc3ccccc3NC3=C2C(=O)CC(C)(C)C3)cc1OC (stereo not drawn) | 15.6
36 | Cc1cc(Cl)c(OCCCNCc2ccccc2)c(Br)c1.O=C(O)C(=O)O | -51.8
37 | Cl.N=c1n(CCO)c2ccccc2n1Cc1ccccc1Cl | -20
38 | O=C(O)c1ccc(/C=N/Nc2nc(N3CCCCC3)nc(N3CCCCC3)n2)cc1 | 18.4

Row | SMILES | hERG current change (%, negative = inhibition) at 10uM [%]
39 | CN(CC(=O)Nc1ccc(Cl)cc1)C(=O)COc1ncnc2ccccc12 | -8.52
40 | CCc1ccc2nc(N3CCC(C(=O)N4CCC5(CC4)OCCO5)CC3)sc2c1 | -42.5
41 | Cc1cccc(NC(=O)CN2C(=O)S/C(=C\c3ccccn3)C2=O)c1 | 30.2
42 | CSC1=NC2(CC(c3ccccc3)Oc3cc(O)ccc32)CC(C)(C)N1 (stereo not drawn) | -76.1
43 | CCCCCn1c(=O)[nH]c2cc(C(=O)N3CCN(C(=O)OCC)CC3)ccc2c1=O | -9.61
44 | N=c1c(C(=O)NCc2ccc(F)cc2)cc2c(=O)n3ccccc3nc2n1Cc1cccnc1 | -76.2
45 | Cc1ccc(Nc2cc(C)c3c(O)cccc3n2)cc1C.Cl | 19
46 | Cc1ccc(S(=O)(=O)N2CCN(C(=O)Cc3ccccc3)CC2)cc1 | -26.1
47 | O=C(NC(=S)Nc1cccc(-c2ccc(CO)o2)c1)c1cccs1 | 23.7
48 | O=S(=O)(Nc1ccc(Br)cc1)c1cccc2nonc12 | 5.71
49 | O=C(Nc1cccc(S(=O)(=O)Nc2ccccc2Cl)c1)c1ccc(Cl)nc1 | -8.9
50 | COc1ccc(C2C=C(c3ccccc3)Nc3ncnn32)cc1 (stereo not drawn) | -57.4
51 | CCOC(=O)CSc1ccc2nnc(-c3ccccc3)n2n1 | -39.3
52 | CCCCn1c(SCC(=O)NC2CCCC2)nnc1-c1ccco1 | -54.8
53 | CC1(C)Cc2c(cnn2-c2ccccc2)C(NC(=O)c2ccoc2)C1 (stereo not drawn) | -93.4
54 | N/C(Cc1ccc(Cl)cc1Cl)=N\OC(=O)Cc1ccccc1 | 7.08
55 | COc1ccc(OC)c(NC(=O)c2ccccc2N(C)S(=O)(=O)c2ccc(C)cc2)c1 | -9.39
56 | C=CCn1c(O)c(C(CC)=NCc2ccc3c(c2)OCO3)c(=O)[nH]c1=O | 3.09
57 | Cc1oc(-c2ccccc2F)nc1CN1CCC(C(=O)NCCC2=CCCCC2)CC1 | -71.8
